Data: PubChem BioAssay
A number with no mark means an inactive call. For part of these data: Entries with a potency or affinity are not part of this list. Calls of active or inactive are those of the source. Unless noted, how the calls were made is not given here.

Tests used:
[1] = antimalarial activity against Dd2 strain (AID 2302;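 active means growth inhibition above 50% at the single 2 µM test dose, taken to imply half-maximal potency below 2 µM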;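 further: 0% = DMSO untreated growth and 100% = chloroquine plus artemisinin killed control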); details: P. falciparum Dd2 in RBCs, LDH growth readout, 72 h; at 2 µM; stronger effect = higher value
[2] = human hepatoma cell viability loss – ATP luminescence, cytotoxicity control for P. falciparum antimalarial project, primary screen (AID 2303;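 active means inhibition above 50%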;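 further: 0% = DMSO wells and 100% = digitonin-killed cells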); details: HepG2 viability, 24-48 h, at 10 µM, stronger effect = higher value
[3] = target: L-lactate dehydrogenase (Plasmodium falciparum (isolate CDC / Honduras)) (UniProt Q27743); assay: PfLDH activity inhibition – cell lysate, 3D7 strain, counter-screen for P. falciparum growth inhibition project (AID 2304);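 further: 0% = vehicle and 100% = reference inhibitor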; details: P. falciparum 3D7 crude extract, LDH APAD/NBT absorbance; at 2 µM; stronger effect = higher value
[4] = inhibition of 3D7 malaria parasite growth – strain 3D7 (AID 2306);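 further: 0% = DMSO wells and 100% = chloroquine plus artemisinin control wells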; details: P. falciparum 3D7 erythrocytic growth, LDH absorbance, 72 h; at 2 µM; stronger effect = higher value
[5] = target: Calcium-dependent protein kinase 1 (Plasmodium falciparum (isolate 3D7)) (UniProt P62344); assay: PfCDPK1 kinase inhibitors, biochemical, TCAMS library (AID 1159585; cut-off not given, nearly all actives have IC50 up to about 0.98 µM;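 further: inhibitors leave more ATP so luminescence rises with inhibition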); details: recombinant PfCDPK1, Kinase-Glo ATP depletion luminescence
[6] = target: Plasmodium falciparum protein kinase 6 (PK6, PF3D7_1337100) (UniProt Q8IDW1); assay: PfPK6 kinase inhibitors, biochemical, TCAMS library (AID 1159586); details: recombinant PfPK6, Kinase-Glo ATP depletion luminescence
[7] = target: Protein kinase 7 (PK7), Plasmodium falciparum 3D7 (PF3D7_0213400) (UniProt Q7YTF7); assay: inhibition of Plasmodium PK7 catalytic activity – biochemical, TCAMS antimalarial set, Kinase-Glo luminescence (AID 1159587); details: recombinant PfPK7, Kinase-Glo ATP depletion luminescence
[8] = target: Calcium-dependent protein kinase 4 (Plasmodium falciparum (isolate 3D7)) (UniProt Q8IBS5); assay: PfCDPK4 kinase inhibitors, biochemical, TCAMS library (AID 1159588; cut-off not given, nearly all actives have IC50 up to about 0.91 µM); details: recombinant PfCDPK4, Kinase-Glo ATP depletion luminescence
Calcium-dependent protein kinase 4 (Plasmodium falciparum (isolate 3D7)), sequence (Q8IBS5 whole entry, looked up): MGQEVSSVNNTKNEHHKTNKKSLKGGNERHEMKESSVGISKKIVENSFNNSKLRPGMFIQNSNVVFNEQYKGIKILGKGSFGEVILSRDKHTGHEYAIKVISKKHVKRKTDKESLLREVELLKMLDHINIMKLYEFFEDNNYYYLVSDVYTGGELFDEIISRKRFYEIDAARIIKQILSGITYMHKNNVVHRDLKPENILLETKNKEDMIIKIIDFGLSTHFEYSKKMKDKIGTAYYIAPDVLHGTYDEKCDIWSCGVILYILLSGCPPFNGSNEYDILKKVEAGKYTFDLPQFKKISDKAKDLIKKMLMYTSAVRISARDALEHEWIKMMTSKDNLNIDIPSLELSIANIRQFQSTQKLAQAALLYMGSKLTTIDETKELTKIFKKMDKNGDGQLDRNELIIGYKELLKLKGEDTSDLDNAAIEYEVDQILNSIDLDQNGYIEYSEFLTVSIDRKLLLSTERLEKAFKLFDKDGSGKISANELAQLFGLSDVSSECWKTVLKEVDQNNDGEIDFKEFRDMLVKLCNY

Calcium-dependent protein kinase 1 (Plasmodium falciparum (isolate 3D7)), sequence (P62344 whole entry, looked up): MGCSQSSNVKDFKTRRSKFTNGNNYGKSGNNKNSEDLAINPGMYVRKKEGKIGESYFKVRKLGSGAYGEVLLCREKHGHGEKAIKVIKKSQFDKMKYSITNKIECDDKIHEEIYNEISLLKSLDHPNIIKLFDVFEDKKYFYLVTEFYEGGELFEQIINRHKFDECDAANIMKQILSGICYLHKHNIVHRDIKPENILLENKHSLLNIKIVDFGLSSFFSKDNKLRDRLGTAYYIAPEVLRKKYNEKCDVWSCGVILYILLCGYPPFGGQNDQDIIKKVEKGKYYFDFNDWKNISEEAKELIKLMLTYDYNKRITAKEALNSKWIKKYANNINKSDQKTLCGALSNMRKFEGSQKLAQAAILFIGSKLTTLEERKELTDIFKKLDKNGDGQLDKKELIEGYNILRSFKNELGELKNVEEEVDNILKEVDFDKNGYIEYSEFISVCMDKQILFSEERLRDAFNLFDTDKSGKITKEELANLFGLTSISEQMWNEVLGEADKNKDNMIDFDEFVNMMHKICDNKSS
Plasmodium falciparum protein kinase 6 (PK6, PF3D7_1337100), sequence (Q8IDW1 1-305): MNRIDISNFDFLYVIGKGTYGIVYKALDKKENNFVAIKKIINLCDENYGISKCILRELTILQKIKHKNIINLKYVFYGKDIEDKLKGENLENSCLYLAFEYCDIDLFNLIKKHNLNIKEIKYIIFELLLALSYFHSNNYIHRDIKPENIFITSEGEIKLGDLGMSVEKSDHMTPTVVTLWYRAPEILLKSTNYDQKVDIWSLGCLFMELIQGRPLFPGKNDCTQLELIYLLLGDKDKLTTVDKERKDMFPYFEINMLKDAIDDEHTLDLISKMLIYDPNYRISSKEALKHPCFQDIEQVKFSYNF
L-lactate dehydrogenase (Plasmodium falciparum (isolate CDC / Honduras)), sequence (Q27743 whole entry, looked up): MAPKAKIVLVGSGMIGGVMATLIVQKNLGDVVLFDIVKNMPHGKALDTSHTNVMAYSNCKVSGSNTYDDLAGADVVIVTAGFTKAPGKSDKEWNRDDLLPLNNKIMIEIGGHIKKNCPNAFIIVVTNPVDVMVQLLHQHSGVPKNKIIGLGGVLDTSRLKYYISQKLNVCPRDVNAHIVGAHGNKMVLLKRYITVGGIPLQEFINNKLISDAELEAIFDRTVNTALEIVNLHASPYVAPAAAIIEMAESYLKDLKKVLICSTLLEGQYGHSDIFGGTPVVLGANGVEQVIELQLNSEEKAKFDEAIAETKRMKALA
Protein kinase 7 (PK7), Plasmodium falciparum 3D7 (PF3D7_0213400), sequence (Q7YTF7 1-343): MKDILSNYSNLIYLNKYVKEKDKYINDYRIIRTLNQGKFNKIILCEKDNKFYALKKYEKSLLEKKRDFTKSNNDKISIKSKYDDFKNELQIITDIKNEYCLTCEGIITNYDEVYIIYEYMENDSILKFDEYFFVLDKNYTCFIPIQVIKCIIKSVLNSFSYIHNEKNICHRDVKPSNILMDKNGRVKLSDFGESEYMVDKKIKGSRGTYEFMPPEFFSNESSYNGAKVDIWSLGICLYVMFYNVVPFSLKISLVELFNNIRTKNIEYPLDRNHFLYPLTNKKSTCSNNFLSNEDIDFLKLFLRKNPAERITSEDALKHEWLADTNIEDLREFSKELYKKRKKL

| SMILES | growth inhibition [1] | inhibition [2] [%] | inhibition [3] [%] | growth inhibition [4] | outcome [5] | outcome [6] | outcome [7] | outcome [8] |
| --- | --- | --- | --- | --- | --- | --- | --- | --- |
| Cc1cc(N[C@@H](Cc2ccccc2)C(=O)NCCOc2ccccc2)nc(NCCc2cccs2)n1 | 32% | 8 | 0 | 95% (active) | inactive | inactive | inactive | inactive |
| Cc1ccc(NC(=O)c2ccc(CN3CCCN(Cc4cccc(O)c4)CC3)cc2)cc1C | 25% | 33 | 4 | 98% (active) | inactive | inactive | inactive | inactive |
| CCOC(=O)c1[nH]c(-c2ccc(Cl)cc2)nc1NC(=S)NCCCN1CCOCC1 | 33% | 22 | -4 | 92% (active) | inactive | inactive | inactive | inactive |
| CC(C)CN(c1nc(C(=O)NNC(=O)[C@H](CC2CC2)NC(=O)c2cc3cc(OCCN(C)C)ccc3o2)cs1)C1CC1 | 97% (active) | -5 | -4 | 87% (active) | inactive | inactive | inactive | inactive |
| O=C(Cn1c(SCc2cccc(F)c2F)cc(=O)c2ccccc21)N(CCCn1ccnc1)Cc1ccc(-c2ccc(C(F)(F)F)cc2)cc1 | 99% (active) | 21 | -5 | 99% (active) | inactive | inactive | inactive | inactive |
| O=C(/C=C/c1ccc(Cl)c(Cl)c1)NCCCCCN1CCCN(C(=O)Nc2ccc(Cl)cc2)CC1 | -5% | 21 | -5 | 100% (active) | inactive | inactive | inactive | inactive |
| Cc1[nH]c2ccc(O)cc2c1C1CCN(CCCCCNC(=O)/C=C/c2ccc(Cl)c(Cl)c2)CC1 | 1% | 33 | 2 | 101% (active) | inactive | inactive | inactive | inactive |
| CCNc1cc(C(=O)N[C@@H](Cc2ccccc2)[C@H](O)CNC(C)(C)CC(C)(C)C)c(F)c(N2CCCCS2(=O)=O)c1 | 63% (active) | 8 | -1 | 94% (active) | inactive | inactive | inactive | inactive |
| COc1ccc(NC(=O)[C@H](CC(C)C)Nc2cc(C)nc(NCC3CCCCC3)n2)cc1 | 92% (active) | 7 | 2 | 101% (active) | inactive | inactive | inactive | inactive |
